The list is not random: actives were taken first. Their share in the collection is about 3%.
IMPase cell inh = cell-permeable inhibitors of inositol monophosphatase (IMPase); P97697; CHO-M1 cells, IP1 accumulation, HTRF TR-FRET ratio; inhibition (IP1 accumulation), % at 46.1 µM; 120,000 tested, under 10 active; active = well fitted curve in the direction sought with a large enough effect in the signal ratio, not every such curve was filed as active; inconclusive = small, poorly fitted or top-dose-only effect, or a change in a side signal; inactive = no such curve, though single readings can be large or run the other way; the % refers to the signal ratio;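 also: cells stimulated with carbachol in lithium chloride buffer; plate controls were DMSO basal wells for no effect and reference inhibitor wells for full effect; higher means more IMPase inhibition seen as more IP1 and lower FRET ratio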
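In this qHTS, compounds (final up to 46 uM) act on CHO-M1 cells that are then activated through the M1 receptor with carbachol, in pH 7.4 buffer containing 50 mM LiCl, for 30 min. IP1 accumulation is quantified by the IP-One immunoassay.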
PNC assembly inh = perinucleolar compartment assembly inhibition | PC3M PTB-GFP, PNC prevalence imaging, 16 h; stronger effect = lower value | activity change (PNC), negative = inhibition, % at 10 µM | 140,000 compounds, 3.1% hits | AID 2417;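 active = readout at or below -70, meaning at least 70% loss of cells showing the perinucleolar compartment, a nuclear body marking cancer cells; inconclusive = readout between -30 and a set limit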;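 also: plate controls were DMSO wells for no effect and camptothecin positive control wells for full effect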
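Read-out is percentage of cells bearing a perinucleolar compartment, from automated 20x imaging of fixed, Hoechst-stained PC3M PTB-GFP cells. Cells were seeded 4 h, then exposed 16 h to compound (23 nl of library stock) in duplicate plates.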
12-hLO inh = inhibitors of human 12-lipoxygenase (ALOX12); Potency, µM (doses to about 57.1 µM), inactives show at the highest dose activity change, negative = inhibition, hits mostly inhibitors; purified 12-hLO, xylenol orange hydroperoxide absorbance; 150,000 compounds, 0.12% hits; P18054; AID 1452; also: potency is read from the fitted curve at half-maximal effect; nearly all actives have a fitted effect of over 55% in size
Target sequence (P18054 whole entry, looked up): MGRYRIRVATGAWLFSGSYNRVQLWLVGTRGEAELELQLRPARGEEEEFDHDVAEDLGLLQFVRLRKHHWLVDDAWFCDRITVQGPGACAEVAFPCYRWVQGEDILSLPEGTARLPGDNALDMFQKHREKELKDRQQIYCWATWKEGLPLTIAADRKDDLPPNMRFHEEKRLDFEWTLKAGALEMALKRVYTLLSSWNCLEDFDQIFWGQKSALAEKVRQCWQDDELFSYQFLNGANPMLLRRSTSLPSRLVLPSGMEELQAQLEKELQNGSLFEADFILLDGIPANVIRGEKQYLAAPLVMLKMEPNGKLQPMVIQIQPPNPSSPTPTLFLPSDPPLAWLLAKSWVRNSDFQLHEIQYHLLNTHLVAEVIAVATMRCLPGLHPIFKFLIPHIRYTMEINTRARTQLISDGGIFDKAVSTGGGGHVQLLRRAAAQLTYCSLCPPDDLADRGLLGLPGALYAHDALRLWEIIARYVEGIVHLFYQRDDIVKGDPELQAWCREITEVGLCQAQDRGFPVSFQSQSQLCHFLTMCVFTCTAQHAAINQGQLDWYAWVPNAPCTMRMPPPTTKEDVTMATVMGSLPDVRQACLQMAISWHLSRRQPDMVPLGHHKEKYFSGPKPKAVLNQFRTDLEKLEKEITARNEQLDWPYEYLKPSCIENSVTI
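Purified human 12hLO (150 nM), preincubated 15 min with compound, then 40 uM arachidonic acid for 30 min, room temperature, Hepes pH 7.0 with 0.01% Triton X-100. Hydroperoxide detected by ferrous iron/xylenol orange; 573/405 nm absorbance ratio gives reaction progress.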
15-hLO-2 inh = inhibitors of human 15-lipoxygenase 2 (ALOX15B). O15296. purified 15hLO-2, xylenol orange hydroperoxide absorbance. Potency, µM (highest dose often 57.1 µM), for inactives: at the top dose activity change, negative = inhibition, usual class: inhibitors. 110,000 compounds, 0.56% hits. AID 881; also: potency is read from the fitted curve at half-maximal effect; nearly all actives have a fitted effect of over 60% in size
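Purified human 15hLO-2 (50 nM) preincubated 15 min with compound, then 45 uM arachidonic acid for 90 min at RT in 25 mM Hepes pH 7.5, 0.01% Triton X-100. Hydroperoxide detected by Fe-xylenol orange; 573/405 nm absorbance ratio.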
An asterisk follows results filed as active; ? = inconclusive; . = no result shown; [ ] = remark or other dose. Unless noted, calls follow the shape of the dose curve; as a rule, active = well fitted curve in the direction sought with a large enough effect; inconclusive = small, poorly fitted or top-dose-only effect, or another doubt; inactive = no such curve, though single readings can be large; an effect the other way counts as inactive or inconclusive. Unless noted, % is scaled to controls: 0 for no effect and ±100 for the full control effect.

SMILES	IMPase cell inh	PNC assembly inh	12-hLO inh	15-hLO-2 inh
CC(C)c1ccc(S(=O)(=O)N2CCN(C(=S)NCc3ccco3)CC2)cc1	.	-14	-13%	.
O=C1c2ccccc2C(=O)C12OC(c1ccccc1)C1(C(=O)c3ccccc3C1=O)C2c1cccc([N+](=O)[O-])c1 (configuration not stated)	3	-100*	6%	.
O=C(Nc1ccccc1)c1ccc(NCCN2CCOCC2)c(S(=O)(=O)N2CCOCC2)c1	-4	16	12%	-3%
CC12CCC(c3c(C(=O)O)nn(-c4ccccc4)c31)C2(C)C (configuration not stated)	-6	-127*	2%	3%
Cn1nnnc1SCC(=O)Nc1ccccc1Cl	-2	34	-5%	8%
CCCCCNCCCCC	.	.	-2%	-7%
N.N.N.N.N.N.N.N.N.N.N.N.N.N.O.O.[Ru].[Ru].[Ru]	6	.	-13%	-4%
Cc1cc(C(=O)CCC(=O)N2CCN(S(=O)(=O)c3cccs3)CC2)c(C)s1	-2	-100*	-5%	-3%
COc1ccc(-c2cc(=O)oc3cc(OCc4nn[nH]n4)ccc23)cc1	-9	26	0%	-20%
c1ccc(Nc2nc(-c3ccc4c(c3)OCO4)nc3ccccc23)cc1	.	.	.	-5%
COc1ccccc1C(=O)Nc1ccc(C2=NNC(=O)CC2C)cc1 (configuration not stated)	.	-114*	-2%	.
CCC(C)NC(=O)C1CCCCN1S(=O)(=O)c1ccc(F)cc1 (configuration not stated)	0	?	-1%	2%
Cc1cc(C)c(NC(=O)Nc2ccccc2)c(Cl)c1	.	-114*	4%	.
CCCC(=O)N(CCN(C(=O)CCC)c1ccccc1)c1ccccc1	?	-100*	2%	.
CCOC(=O)c1c(NC(=O)CSc2nc3c(c(=O)n(C)c(=O)n3C)n2C(C)C)sc(C)c1C	0	?	0%	0%
Cc1sc2ncn(CC(=O)NCCN3CCOCC3)c(=O)c2c1S(=O)(=O)N1CCC(C)CC1	2	-24	6%	2%
Clc1cccc(NCc2nnc(SCc3ccc(Cl)cc3Cl)o2)c1	1	-119*	-8%	.
COc1cc(CCC(=O)OCC(=O)Nc2ccccc2C(C)C)cc(OC)c1OC	-3	-111*	0%	.
CCC1CCCCN1CC(=O)c1c(C)[nH]c2ccccc12 (configuration not stated)	23	23	-2%	0%
COc1cccc(C2C(C#N)=C(N)N(c3ncn[nH]3)C3=C2C(=O)CCC3)c1 (configuration not stated)	.	?	1%	.
COCCNC(=O)[C@@]1(Cc2ccccc2)C=C[C@@H](C)N1C(=O)OC	.	.	4%	1%
O=C(c1csc2c1CCCC2)N1CCN(c2ccccc2)CC1	5	-80*	4%	0%
CC(=O)c1ccc(NC(=O)C(C)OC(=O)c2ccc(NS(=O)(=O)c3ccc(F)c(F)c3)cc2)cc1 (configuration not stated)	.	-100*	-8%	.
N#Cc1nc(COc2ccccc2Cl)oc1N1CCCCCC1	-4	-122*	6%	.
CC(C)OC(=O)c1cccnc1SCc1cc(=O)n2ccccc2n1	7	22	-8%	0%
SMILES	IMPase cell inh	PNC assembly inh	12-hLO inh	15-hLO-2 inh
Cc1ccccc1-n1c(SCc2c(C)noc2C)nnc1-c1cccnc1	3	?	-6%	-3%
Cc1cc(NC(=O)CSc2nc(-c3cccs3)cc(C(F)(F)F)n2)no1	12	-97*	5%	-4%
OC[C@@H]1O[C@@H](n2cnc3c(NC4CCCCC4)ncnc32)[C@@H](O)[C@H]1O	5	.	-6%	4%
COc1ccccc1NC(=O)Cn1cnc2sc(C(=O)NCc3ccco3)c(C)c2c1=O	-1	17	-1%	3%
COC(=O)C1(O)CC(CC(C)C)=NN1C(=O)c1ccccc1 (configuration not stated)	4[1.84 µM]	-124*	-1%	9%[11.4 µM]
CCOC(=O)c1cn(Cc2cccc(Cl)c2)nn1	.	-114*	1%	.
COc1ccc(NC2c3ncccc3C(=O)N2Cc2ccccc2)c(OC)c1 (configuration not stated)	1	-100*	-5%	.
CN(C)CCCN(C(=O)c1sc2ccccc2c1Cl)c1nc2ccc(F)cc2s1	.	-94*	1%	.
Cc1ccccc1Cn1cc(NC(=O)COc2ccccc2)cn1	0	?	-8%	-20%
CC(=O)c1c(C)oc2ccc(O)c(CN3CCOCC3)c12	8	-8	10%	7%
O=c1cc(-c2ccccc2O)oc2cc(O)ccc12	.	.	-3%	-28%
CCN(CCNC(=O)CN1CCN(Cc2ccc(Cl)cc2)C1=O)c1ccccc1	1	23	-6%	9%
CCCNC1=C(N(C(C)=O)c2cccc(F)c2)C(=O)c2ccccc2C1=O	.	-90*	-1%	.
COc1ccc2nc(Nc3nc(CSc4nc5ccccc5[nH]4)cc(=O)[nH]3)nc(C)c2c1	.	3	-4%	.
COc1ccc(NC(=O)CSc2ccccc2)cc1S(=O)(=O)N1CCCCC1	.	-81*	-1%	.
O=C(Nc1ccc(S(=O)(=O)NC2CCCCC2)cc1)c1ccco1	10	-100*	-2%	.
O=C(Nc1ccc(S(=O)(=O)N2CCOCC2)cc1)C1COc2ccccc2O1 (configuration not stated)	-2	?	-8%	7%
C=C(C)CC1(NC(C)c2ccccc2)CCCCC1 (configuration not stated)	.	-109*	-1%	.
Cc1ccc(-c2nnn(CC(=O)Nc3ccc(S(=O)(=O)N4CCC(C)CC4)cc3)n2)cc1	12	-23	-5%	?
Cc1ccc(S(=O)(=O)Nc2c(C)nn(C)c2C)cc1	8	?	5%	1%
CC(O)c1cccc(NC2=CC(=O)CC(C)(C)C2)c1 (configuration not stated)	-5	38	0%	3%
Nc1ccc2c(c1)C(=O)C(=O)c1ccccc1-2	?	-81*	?	?
CC(C)C1Cc2[nH]c(=O)c(C(=O)O)cc2CO1 (configuration not stated)	1	-111*	-14%	-9%
CCN1C/C(=C/c2cccc([N+](=O)[O-])c2)C(=O)/C(=C/c2cccc([N+](=O)[O-])c2)C1	.	-123*	4%	.
Cc1cc(C)nc(SCCS(=O)Cc2ccc(Cl)cc2)n1 (configuration not stated)	-7	-110*	-3%	-15%
SMILES	IMPase cell inh	PNC assembly inh	12-hLO inh	15-hLO-2 inh
O=C(NCc1ccco1)c1cc(C(=O)C2CC2)c[nH]1	-2	65	2%	.
Cc1ccc(C)c(Nc2ncnc(N)c2[N+](=O)[O-])c1	.	-124*	1%	.
COc1ccc(NC(=O)CSc2ncc(-c3ccc(Cl)cc3)[nH]2)cc1OC	12	.	.	.
O=C(N/N=C/c1cccs1)c1cc(-c2ccncc2)nc2ccccc12	.	-109*	0%	.
O=S(=O)(Nc1nccs1)c1ccc(Cl)cc1	5	27	-2%	-3%
N=C(N)SCc1cc(Cl)cc(Cl)c1O	.	.	-10%[11.4 µM]	-1%[11.4 µM]
